# Experimental data taken from PubChem BioAssay (NCI).
# Compounds without any hit were thinned out: in the full panel of roughly 79,000, 15% have a hit. Values without a mark were called inactive. The source made the active and inactive calls. Cut-off read from the data, not from the text of the source: active = growth inhibition above about 70%; inactive = the rest.
# Assay: NCI Yeast Anticancer Drug Screen. Data for the bub3 strain (AID 167)
# Conditions: S. cerevisiae bub3 mutant strain, at 5.0 µM (retest, dose inferred, filed as 0.5), hits give high values
# Method in brief: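 In this screen, a yeast mutant lacking normal mitotic checkpoint function is challenged with compound. Relative growth versus vehicle gives the inhibition value.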
row,SMILES,growth inhibition
1,CCOP(=O)(OCC)/C(C#N)=C/c1ccc(Oc2ccccc2)cc1,-3%
2,CC(=O)Nc1ccc(S(=O)(=O)/N=C2\C=CC(=O)c3ccccc32)cc1,5%
3,CCCC#CCCOC(=O)c1cc([N+](=O)[O-])cc([N+](=O)[O-])c1,-11%
4,COc1cccc2c1OC(c1ccc(Cl)cc1)C([N+](=O)[O-])=C2 (stereo not given),97% (active)
5,c1ccc(-n2c3ccccc3c3ccccc32)cc1,5%
6,CCOC(=O)C(NC(C)=O)[CH](c1ccccc1)[Sn]([c]1ccccc1)([c]1ccccc1)[c]1ccccc1 (stereo not given),-13%
7,C/C(CCn1[nH]c(=O)ccc1=O)=N\Nc1ccc([N+](=O)[O-])cc1[N+](=O)[O-],32%
8,N#CC(O)C(Br)(Br)Br (stereo not given),-1%
9,COc1ccc(N)c([N+](=O)[O-])c1,2%
10,CC(C)O[C@H]1N(C2CC(N=[N+]=[N-])C(CO)O2)C(=O)NC(=O)[C@]1(C)Br (stereo not given in full),-7%
11,COc1ccc(C(=O)C2C(=O)C(=O)OC2C2OC(=O)C(=O)C2C(=O)c2ccc(OC)cc2)cc1 (stereo not given),0%
12,O=[N+]([O-])c1c(Cl)c(Cl)c(O)c(Cl)c1Cl,55%
13,Cc1ccc(C)c(NC(=O)CCC(=O)CC(=O)c2ccncc2)c1,-7%
14,CC(C)CCCC(C)C1CCC2C3CC=C4CC(OC(=O)Nc5ccc(S(=O)(=O)c6ccc(F)cc6)cc5)CCC4(C)C3CCC12C (stereo not given),1%
15,COc1ccc(/C=C(/NC(=O)c2ccccc2)C(=O)Nc2ccccc2)cc1OC,-6%
16,C=C(Br)CN(CC(=C)Br)C(C)=O,14%
17,CCN(C(C)=O)c1ccc2c(c1)Cc1ccccc1-2,11%
18,NN(c1ccccc1)c1cccc2ccccc12,-1%
19,C#CCN1CCN(C(=S)N/N=C(\C)c2ccccn2)CC1,14%
20,CC(C)OC(=O)C1C=CCc2c(O)ccc(O)c21 (stereo not given),4%

row,SMILES,growth inhibition
1,CC(=O)C1C(=O)C=C(C)OC1=O (stereo not given),0%
2,CCOC(=O)c1[nH]n(-c2ccccc2)c(=O)c1/C=N/C(=S)N=Nc1c(O)[nH]c2ccccc12,-13%
3,N#Cc1c(Cl)nnc(-c2ccccc2)c1-c1ccccc1,1%
4,CC(=O)Oc1c(O)c2ccccc2c2ccccc12,5%
5,Cc1cccnc1NC(=S)Nc1ccccc1Cl,18%
6,CCOC(=O)/C(=C\c1cccc(OC)c1)C(C)=O,23%
7,c1ccc(C(c2ccccc2)c2ccc3ccccc3n2)cc1,23%
8,O=c1cc(CSc2ccc(Cl)cc2)occ1O,-3%
9,COc1cc(NCCCCCNC2CCCCC2)c2ncccc2c1,14%
10,CC(=O)OCc1ccc([N+](=O)[O-])o1,-2%
11,O=C(O)Cc1cccc2cc3c(ccc4ccccc43)cc12,2%
12,Cc1cccc(N2C(=O)c3ccccc3C2(c2ccccc2)N2CCCCC2)c1 (stereo not given),-2%
13,O=C(/C=C/c1ccccc1)CCN1CCOCC1,35%
14,C=CCCCCCCCCC(=O)CCCCCCCCC=C,-1%
15,Cc1ccc(O)c(C(C)c2ccccc2)c1 (stereo not given),21%
16,COC(=O)c1nc(N)nc(C(=O)OC)c1C(=O)c1ccccc1,-3%
17,Cc1ccc(S(=O)(=O)Oc2ccc(C(C)(C)C)cc2Cl)cc1,1%
18,CCCCCCCCCCCCCCC[N+]1(CC)CCCCC1,98% (active)
19,CC12CCC(=O)C=C1C=CC1C2CCC2(C)C1CCC21CCC(=O)O1 (stereo not given),-1%
20,CC(C)N(C(=O)C12C3C4C1C1C2C3C41I)C(C)C (stereo not given),-38%

# Same assay, conditions: S. cerevisiae bub3 mutant strain, at 50.0 µM (retest, dose inferred, filed as 5.0), hits give high values
row,SMILES,growth inhibition
1,CCOP(=O)(OCC)/C(C#N)=C/c1ccc(Oc2ccccc2)cc1,94% (active)
2,CC(=O)Nc1ccc(S(=O)(=O)/N=C2\C=CC(=O)c3ccccc32)cc1,14%
3,CCCC#CCCOC(=O)c1cc([N+](=O)[O-])cc([N+](=O)[O-])c1,96% (active)
4,COc1cccc2c1OC(c1ccc(Cl)cc1)C([N+](=O)[O-])=C2 (stereo not given),96% (active)
5,c1ccc(-n2c3ccccc3c3ccccc32)cc1,21%
6,CCOC(=O)C(NC(C)=O)[CH](c1ccccc1)[Sn]([c]1ccccc1)([c]1ccccc1)[c]1ccccc1 (stereo not given),96% (active)
7,C/C(CCn1[nH]c(=O)ccc1=O)=N\Nc1ccc([N+](=O)[O-])cc1[N+](=O)[O-],98% (active)
8,N#CC(O)C(Br)(Br)Br (stereo not given),69%
9,COc1ccc(N)c([N+](=O)[O-])c1,30%
10,CC(C)O[C@H]1N(C2CC(N=[N+]=[N-])C(CO)O2)C(=O)NC(=O)[C@]1(C)Br (stereo not given in full),40%
11,COc1ccc(C(=O)C2C(=O)C(=O)OC2C2OC(=O)C(=O)C2C(=O)c2ccc(OC)cc2)cc1 (stereo not given),-5%
12,O=[N+]([O-])c1c(Cl)c(Cl)c(O)c(Cl)c1Cl,75% (active)
13,Cc1ccc(C)c(NC(=O)CCC(=O)CC(=O)c2ccncc2)c1,4%
14,CC(C)CCCC(C)C1CCC2C3CC=C4CC(OC(=O)Nc5ccc(S(=O)(=O)c6ccc(F)cc6)cc5)CCC4(C)C3CCC12C (stereo not given),-12%
15,COc1ccc(/C=C(/NC(=O)c2ccccc2)C(=O)Nc2ccccc2)cc1OC,9%
16,C=C(Br)CN(CC(=C)Br)C(C)=O,10%
17,CCN(C(C)=O)c1ccc2c(c1)Cc1ccccc1-2,96% (active)
18,NN(c1ccccc1)c1cccc2ccccc12,96% (active)
19,C#CCN1CCN(C(=S)N/N=C(\C)c2ccccn2)CC1,99% (active)
20,CC(C)OC(=O)C1C=CCc2c(O)ccc(O)c21 (stereo not given),24%

row,SMILES,growth inhibition
1,CC(=O)C1C(=O)C=C(C)OC1=O (stereo not given),2%
2,CCOC(=O)c1[nH]n(-c2ccccc2)c(=O)c1/C=N/C(=S)N=Nc1c(O)[nH]c2ccccc12,2%
3,N#Cc1c(Cl)nnc(-c2ccccc2)c1-c1ccccc1,91% (active)
4,CC(=O)Oc1c(O)c2ccccc2c2ccccc12,96% (active)
5,Cc1cccnc1NC(=S)Nc1ccccc1Cl,95% (active)
6,CCOC(=O)/C(=C\c1cccc(OC)c1)C(C)=O,95% (active)
7,c1ccc(C(c2ccccc2)c2ccc3ccccc3n2)cc1,58%
8,O=c1cc(CSc2ccc(Cl)cc2)occ1O,4%
9,COc1cc(NCCCCCNC2CCCCC2)c2ncccc2c1,57%
10,CC(=O)OCc1ccc([N+](=O)[O-])o1,73% (active)
11,O=C(O)Cc1cccc2cc3c(ccc4ccccc43)cc12,42%
12,Cc1cccc(N2C(=O)c3ccccc3C2(c2ccccc2)N2CCCCC2)c1 (stereo not given),-6%
13,O=C(/C=C/c1ccccc1)CCN1CCOCC1,100% (active)
14,C=CCCCCCCCCC(=O)CCCCCCCCC=C,4%
15,Cc1ccc(O)c(C(C)c2ccccc2)c1 (stereo not given),98% (active)
16,COC(=O)c1nc(N)nc(C(=O)OC)c1C(=O)c1ccccc1,0%
17,Cc1ccc(S(=O)(=O)Oc2ccc(C(C)(C)C)cc2Cl)cc1,-1%
18,CCCCCCCCCCCCCCC[N+]1(CC)CCCCC1,99% (active)
19,CC12CCC(=O)C=C1C=CC1C2CCC2(C)C1CCC21CCC(=O)O1 (stereo not given),99% (active)
20,CC(C)N(C(=O)C12C3C4C1C1C2C3C41I)C(C)C (stereo not given),-11%
